Results on 50 molecules are retold here after publication PMC4336329 (PLoS ONE, 2015).

The structures appear in SMILES notation. The campaign covered roughly 310,000 compounds. About 14,000 (4.5%) showed an effect of 50% or more. The effect is printed as a negative number. This excerpt belongs to a sample that is enriched for strong results.
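Note: peak tail current of the secondary pulse compared with the same well before compound.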

In this assay the target is human ether-à-go-go-related gene (hERG) potassium channel (human, UniProt Q12809). Kind of assay: primary screen, population patch clamp on CHO cells stably expressing hERG; higher = less effect of the substance.
human ether-à-go-go-related gene (hERG) potassium channel, sequence (Q12809 whole entry, looked up): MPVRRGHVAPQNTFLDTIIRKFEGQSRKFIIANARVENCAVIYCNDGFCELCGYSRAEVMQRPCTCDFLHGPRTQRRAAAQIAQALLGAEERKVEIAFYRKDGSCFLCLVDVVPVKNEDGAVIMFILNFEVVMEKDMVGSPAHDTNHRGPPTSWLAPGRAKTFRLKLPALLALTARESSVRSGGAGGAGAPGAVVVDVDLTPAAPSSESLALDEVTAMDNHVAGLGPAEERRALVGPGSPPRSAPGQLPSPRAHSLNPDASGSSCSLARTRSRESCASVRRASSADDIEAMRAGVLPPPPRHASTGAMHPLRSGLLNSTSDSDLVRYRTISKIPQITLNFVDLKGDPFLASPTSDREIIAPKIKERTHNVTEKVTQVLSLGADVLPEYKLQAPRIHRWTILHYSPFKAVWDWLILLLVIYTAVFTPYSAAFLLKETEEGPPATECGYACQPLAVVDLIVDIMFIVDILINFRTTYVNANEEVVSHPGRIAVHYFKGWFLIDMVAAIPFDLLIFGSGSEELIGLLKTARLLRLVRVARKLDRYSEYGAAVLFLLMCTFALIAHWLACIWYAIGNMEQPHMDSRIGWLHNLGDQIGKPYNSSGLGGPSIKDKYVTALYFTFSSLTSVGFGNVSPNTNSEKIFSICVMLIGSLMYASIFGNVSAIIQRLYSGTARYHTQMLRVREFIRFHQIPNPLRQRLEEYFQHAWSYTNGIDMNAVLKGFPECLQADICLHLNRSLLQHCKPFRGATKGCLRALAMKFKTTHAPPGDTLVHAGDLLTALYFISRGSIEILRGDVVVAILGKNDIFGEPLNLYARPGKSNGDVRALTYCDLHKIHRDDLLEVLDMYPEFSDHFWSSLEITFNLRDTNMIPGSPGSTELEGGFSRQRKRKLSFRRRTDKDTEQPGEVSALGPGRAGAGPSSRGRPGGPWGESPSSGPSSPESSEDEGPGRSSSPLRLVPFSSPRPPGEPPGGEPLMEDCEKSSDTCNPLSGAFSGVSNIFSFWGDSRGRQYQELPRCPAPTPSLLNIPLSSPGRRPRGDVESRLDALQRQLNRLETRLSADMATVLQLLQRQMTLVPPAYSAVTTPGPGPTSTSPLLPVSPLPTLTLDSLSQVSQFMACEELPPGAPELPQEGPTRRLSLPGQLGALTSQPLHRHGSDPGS
Regarding `O=C(CSc1nnc(-c2ccncc2)n1-c1ccccc1)Nc1ccc(C(=O)O)cc1`, the “hERG current change (%, negative = inhibition) at 10uM” value was 25.5%.

On to `C=CCOc1ccc(/C=N/NC(=O)C(C)Sc2ccccn2)cc1OCC` (centres unmarked), for which the “hERG current change (%, negative = inhibition) at 10uM” value is on record as 20.6%.

On to `Cc1ccc(Cl)cc1NC(=O)CCC(=O)NCc1ccco1`, for which the “hERG current change (%, negative = inhibition) at 10uM” value was 7.15%.

`Nc1nc2c(c(=O)[nH]1)CN(Cc1ccccc1)CC2`: the “hERG current change (%, negative = inhibition) at 10uM” value amounted to 7.8%.

Consider `O=C(CCn1nnc2ccccc21)N1CCC(O)(c2cccc(F)c2)CC1`, for which the “hERG current change (%, negative = inhibition) at 10uM” value is on record as 4.12%.

`COc1ccccc1/C=C/C=N/N1CCN(c2ccccn2)CC1`: the “hERG current change (%, negative = inhibition) at 10uM” value is -2.4%.

`O=C(NC1CCCCCCC1)c1ccc(F)cc1`: the “hERG current change (%, negative = inhibition) at 10uM” value is recorded as 4.61%.

As to `CCc1ccc(-c2nc(CN3CCC(C(=O)NCc4ccc(F)cc4)CC3)c(C)o2)cc1`, the “hERG current change (%, negative = inhibition) at 10uM” value is recorded as -50.5%.

For the molecule `CCn1cc(C(=O)NCC2CCCO2)c(=O)c2cc(S(=O)(=O)N(C)C3CCCCC3)ccc21` (centres unmarked), the “hERG current change (%, negative = inhibition) at 10uM” value worked out at -31.6%.

As to `COc1ccc(/C=N/NC(=O)C(C)Sc2ccccn2)cc1[N+](=O)[O-]` (centres unmarked), the “hERG current change (%, negative = inhibition) at 10uM” value came to -7.8%.

`O=C(CN1C(=O)C2CC=CCC2C1=O)Nc1cc(C(F)(F)F)ccc1N1CCCC1` (centres unmarked): the “hERG current change (%, negative = inhibition) at 10uM” value is recorded as -24.6%.

As to `O=C(c1ccccc1F)N1CCN(c2ccccc2F)CC1`, the “hERG current change (%, negative = inhibition) at 10uM” value is on record as -2.08%.

With `COc1ccc(CN2CCCC(C(=O)N3CCCCC3)C2)c(OC)c1.O=C(O)C(=O)O` (centres unmarked), the “hERG current change (%, negative = inhibition) at 10uM” value amounted to -26.7%.

Take `Cc1ccc(CNc2ccc3c(c2)OCO3)cc1`: the “hERG current change (%, negative = inhibition) at 10uM” value was -4.29%.

For `COc1ccc(/C=C2\SC(=S)N(CCC(=O)Nc3ccccn3)C2=O)cc1OC`, the “hERG current change (%, negative = inhibition) at 10uM” value came out at 26.2%.

Turning to `S=C1NCCc2ccccc2C1c1ccccc1` (centres unmarked), the “hERG current change (%, negative = inhibition) at 10uM” value came out at -14.5%.

In the case of `O=C(Nc1ccccn1)C1COc2ccccc2O1` (centres unmarked), the “hERG current change (%, negative = inhibition) at 10uM” value is reported as 16.1%.

For the molecule `O=C(CN1C(=O)C2CC=CCC2C1=O)Nc1ccc(OC(F)(F)F)cc1` (centres unmarked), the “hERG current change (%, negative = inhibition) at 10uM” value is -14.2%.

As for `Cl.O=C(OC[C@@H]1CCCN2CCCC[C@H]12)c1cc2ccccc2oc1=O`, the “hERG current change (%, negative = inhibition) at 10uM” value is given as -50.1%.

For the molecule `CC(C)=CCN1CCN(Cc2cnc(-c3ccccc3)s2)CC1CCO` (centres unmarked), the “hERG current change (%, negative = inhibition) at 10uM” value amounted to -49.2%.

On to `CCCC#CCN1CCN(C23CC4CC(CC(C4)C2)C3)CC1`, for which the “hERG current change (%, negative = inhibition) at 10uM” value was -16.1%.

Consider `Cc1ccc(CNc2ccc3nnc(-c4ccccc4)n3n2)cc1`, for which the “hERG current change (%, negative = inhibition) at 10uM” value is given as 15.7%.

With `O=S(=O)(c1cc(Cl)ccc1Br)N1CCCCC1`, the “hERG current change (%, negative = inhibition) at 10uM” value is reported as -22.9%.

In the case of `CCCc1cc(=O)oc2cc(OCC(=O)NC3CCN(Cc4ccccc4)CC3)ccc12`, the “hERG current change (%, negative = inhibition) at 10uM” value is listed as -60.2%.

Turning to `COc1cc(C(=O)NCCOc2ccc(F)cc2)c(Br)c(OC)c1OC`, the “hERG current change (%, negative = inhibition) at 10uM” value is recorded as 3.42%.

Take `COCCCNCCCCOc1ccc(Br)cc1C.O=C(O)C(=O)O`: the “hERG current change (%, negative = inhibition) at 10uM” value is -64.6%.

Turning to `Cc1cccc2cc(/C=N/NC(=O)c3ccccc3O)c(Cl)nc12`, the “hERG current change (%, negative = inhibition) at 10uM” value was -2.17%.

`COCCn1nnnc1C(C(C)C)N1CCN(C(=O)c2ccco2)CC1.Cl` (centres unmarked): the “hERG current change (%, negative = inhibition) at 10uM” value is recorded as -1.29%.

On to `CCOCCCNC(=O)C(c1ccccc1)N(Cc1cccs1)C(=O)c1ccccc1O` (centres unmarked), for which the “hERG current change (%, negative = inhibition) at 10uM” value amounted to 14.3%.

`COc1ccc(OC)c(-n2nnnc2SCC(=O)Nc2nc(C)c(C)s2)c1`: the “hERG current change (%, negative = inhibition) at 10uM” value was -1.73%.

For `O=C(CN1CCCC1)Nc1ccccc1C(=O)c1ccccc1`, the “hERG current change (%, negative = inhibition) at 10uM” value was -2.59%.

Regarding `O=C(CC1SC(=O)N(Cc2ccc(Cl)cc2)C1=O)Nc1nccs1` (centres unmarked), the “hERG current change (%, negative = inhibition) at 10uM” value was determined as -4.51%.

Regarding `CNC(=S)N1CCc2cc(OC)c(OC)cc2C1COc1ccc(F)cc1` (centres unmarked), the “hERG current change (%, negative = inhibition) at 10uM” value is -22.6%.

`COc1ccccc1CCCNC(=O)C1CCC(=O)N(CCCN2CCCC2=O)C1` (centres unmarked): the “hERG current change (%, negative = inhibition) at 10uM” value was 14%.

As to `COc1ccc(CNC(=O)c2c(C)nc3ccccn23)cc1`, the “hERG current change (%, negative = inhibition) at 10uM” value is listed as -12.1%.

Regarding `c1ccc(-c2nc(N3CCNCC3)nc3ccccc23)cc1`, the “hERG current change (%, negative = inhibition) at 10uM” value is -65.2%.

As to `CN1CCN(C(=O)c2ccccc2N(Cc2ccccc2)S(=O)(=O)c2ccccc2)CC1`, the “hERG current change (%, negative = inhibition) at 10uM” value is listed as -8.4%.

Regarding `Cc1cccc(-c2nc3c(c(SCC(=O)N4CCOCC4)n2)Cc2c(CO)cnc(C)c2O3)c1`, the “hERG current change (%, negative = inhibition) at 10uM” value is 5.78%.

For the molecule `COc1ccc(-n2c(SCc3ccc(C#N)cc3)nnc2-c2ccccn2)cc1`, the “hERG current change (%, negative = inhibition) at 10uM” value is reported as -58.3%.

Consider `O=C(Nc1ccccc1)Nc1ccc2c(c1)CCC2`, for which the “hERG current change (%, negative = inhibition) at 10uM” value is 29.8%.

`Cc1cc(C=C2C(=O)c3ccccc3C2=O)c(C)n1-c1ccccc1`: the “hERG current change (%, negative = inhibition) at 10uM” value is on record as 7.13%.

Take `Cc1ccc(C(=O)N2CCN(S(=O)(=O)c3ccc(C)c([N+](=O)[O-])c3)C2)cc1`: the “hERG current change (%, negative = inhibition) at 10uM” value was -42.7%.

In the case of `Cc1ncc(CN2CCCC(C(=O)Nc3ccc(-c4ccco4)cc3)C2)cn1` (centres unmarked), the “hERG current change (%, negative = inhibition) at 10uM” value is recorded as -11.5%.

On to `Cn1cnnc1SCc1ccccc1[N+](=O)[O-]`, for which the “hERG current change (%, negative = inhibition) at 10uM” value was determined as 13.7%.

Consider `Cc1cc(C)c(C(=O)N2CCCC(N3CCN(c4ccc(F)cc4)CC3)C2)o1` (centres unmarked), for which the “hERG current change (%, negative = inhibition) at 10uM” value was -73.6%.

For the molecule `O=C(O)c1cc(S(=O)(=O)NCc2ccco2)c(Cl)cc1Cl`, the “hERG current change (%, negative = inhibition) at 10uM” value stood at 14.9%.

Regarding `N#CCC(=O)N/N=C/c1ccc(N2N=C(c3ccccc3)CC2c2ccccc2)cc1` (centres unmarked), the “hERG current change (%, negative = inhibition) at 10uM” value was 25%.

In the case of `Fc1ccc(N2CCN(C3=Nc4cccc5cccc3c45)CC2)cc1`, the “hERG current change (%, negative = inhibition) at 10uM” value is recorded as -77%.

For the molecule `COc1cccc(CN2CCN(Cc3cccn3-c3cccnc3)CC2CCO)c1` (centres unmarked), the “hERG current change (%, negative = inhibition) at 10uM” value was -71.4%.

As to `O=C(CSc1ncn[nH]1)Nc1nc(-c2ccccc2)ns1`, the “hERG current change (%, negative = inhibition) at 10uM” value turned out to be -7.44%.
